Out of some 580,000 compounds screened, about 6,100 (1.1%) were called active. About 15% were inconclusive and are not listed. The call rests on the fitted dose curve; in most records, active means well fitted inhibition curve with a large enough effect; inconclusive means small, poorly fitted or top-dose-only effect, or another doubt; inactive means no such curve, though single readings can be large or run the other way. Many of the other results were omitted from the sample, so actives are more common in it than they were.

We go through 29 compounds from PubChem BioAssay AID1671190 (National Center for Advancing Translational Sciences (NCATS), 2021).
On the % scale 0 is the no-effect control and ±100 the full control effect; potency means the concentration at half of the fitted maximal effect.

The target in the assay is Polyunsaturated fatty acid lipoxygenase ALOX12 (Homo sapiens) (UniProt P18054). Nature of the assay: Primary qHTS assay for inhibitors of human arachidonate 12S-lipoxygenase (ALOX12): Round 2. As to conditions: purified 12hLO, xylenol orange hydroperoxide absorbance; series mostly up to 108 µM; activity change, negative = inhibition: at the top concentration. A digest of the protocol: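 Purified human 12hLO (150 nM final) in 25 mM Hepes, 0.01% Triton X-100, pH 7.0 was preincubated 15 min at room temperature with compound. Then 40 uM arachidonic acid was added, 30 min. Hydroperoxide was read by Fe-XO absorbance ratio 573/405 nm.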
Sequence of Polyunsaturated fatty acid lipoxygenase ALOX12 (Homo sapiens) (P18054 whole entry, looked up): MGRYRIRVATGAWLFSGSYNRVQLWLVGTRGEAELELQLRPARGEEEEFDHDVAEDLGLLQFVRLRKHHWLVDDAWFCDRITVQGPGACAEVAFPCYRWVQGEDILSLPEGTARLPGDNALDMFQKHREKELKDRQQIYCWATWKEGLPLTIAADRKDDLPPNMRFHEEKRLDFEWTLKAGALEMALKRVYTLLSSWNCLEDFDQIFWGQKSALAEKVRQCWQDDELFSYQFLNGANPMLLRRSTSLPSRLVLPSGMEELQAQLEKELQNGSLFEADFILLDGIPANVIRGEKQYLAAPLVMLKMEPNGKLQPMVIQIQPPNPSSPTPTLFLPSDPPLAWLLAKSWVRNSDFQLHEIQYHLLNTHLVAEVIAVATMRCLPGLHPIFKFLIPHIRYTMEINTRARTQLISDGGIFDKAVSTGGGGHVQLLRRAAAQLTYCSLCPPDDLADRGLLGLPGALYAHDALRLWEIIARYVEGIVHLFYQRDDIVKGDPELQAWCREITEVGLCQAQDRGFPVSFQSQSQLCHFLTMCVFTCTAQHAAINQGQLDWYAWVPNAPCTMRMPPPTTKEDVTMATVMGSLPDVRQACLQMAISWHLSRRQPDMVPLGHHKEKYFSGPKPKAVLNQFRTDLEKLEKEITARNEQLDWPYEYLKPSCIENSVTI
For the compound `CCN(CC)C(=O)CSc1ncc(-c2ccc(Br)cc2)o1`, the “activity change, negative = inhibition” value is -26.6% (inactive).

Turning to `COC(=O)CC(NC(=O)c1nn(C)c(=O)c2ccccc12)c1ccc(F)cc1` (centres undefined), the “activity change, negative = inhibition” value is -8.65% (inactive).

Turning to `O=C(Cc1ccccc1F)NC(c1ccc2c(c1)CCC2)c1cccs1` (centres undefined), the “activity change, negative = inhibition” value is -26.6% (inactive).

On to `CSc1nnc(-c2ccncc2)n1CCCN1CCCC1=O`, for which the Potency was 15.8 µM (active).

As to `S=C(Cc1ccccc1)SC/C=C/c1ccccc1`, the “activity change, negative = inhibition” value is 12.7% (inactive).

With `CCc1ccc(NC(=O)Cc2nc(-c3c(N)n(C)c(=O)n(C)c3=O)cs2)cc1`, the “activity change, negative = inhibition” value is -21.8% (inactive).

For `Cc1ccccc1N1CCCN(Cc2ccccc2OCCO)CC1`, the “activity change, negative = inhibition” value is 29.5% (inactive).

In the case of `O=C(COc1ccc(F)cc1)Nc1ccc2oc(-c3ccc(F)cc3)nc2c1`, the “activity change, negative = inhibition” value was -35.7% (inactive).

Take `COc1cccc(C2/C(=C(/O)c3ccc(F)cc3)C(=O)C(=O)N2CCN(C)C)c1` (centres undefined): the “activity change, negative = inhibition” value is 22.4% (inactive).

Turning to `Cc1cccc(NC(=S)N2CCC(O)CC2)c1C`, the “activity change, negative = inhibition” value is 6.13% (inactive).

Consider `CCOC(=O)c1c(NC(=O)c2ccc(S(=O)(=O)N3CCCC(C)C3)cc2)sc2c1CCN(C(C)C)C2` (centres undefined), for which the “activity change, negative = inhibition” value is -18.9% (inactive).

As to `O=C1COc2ccc(C(=O)COC(=O)c3nn(Cc4ccccc4)c(=O)c4ccccc34)cc2N1`, the “activity change, negative = inhibition” value is -18.9% (inactive).

Regarding `CN(C)c1ccc(C=C2C(=O)OC3(CCCC3)OC2=O)cc1`, the Potency is 44.7 µM (active).

On to `Cc1ccc(-c2nc(SCc3ccc(Br)cc3)n3[nH]c(=O)cc3n2)cc1`, for which the Potency was 31.6 µM (active).

On to `O=C(/C=C/c1ccco1)NC1CCC(c2ccccc2)CC1` (centres undefined), for which the Potency is 7.94 µM (active).

For the compound `Cc1nn(C)c2c1c(C(F)(F)F)cc(=O)n2C(C)C(=O)NCc1ccc(Cl)cc1` (centres undefined), the “activity change, negative = inhibition” value is -0.223% (inactive).

As for `C#CCNC(=O)CC[C@@H]1CNC(=O)[C@@H]2C[C@H](NC(=O)Nc3cccc(Cl)c3)CN12`, the “activity change, negative = inhibition” value is -15.5% [at 176 µM] (inactive).

As to `COc1cc(Cl)c(C)cc1NC(=O)Cn1nc(-c2cccs2)oc1=O`, the “activity change, negative = inhibition” value was 65.1% (inactive).

`Nc1nc(COC(=O)c2ccc(OC(F)F)cc2)nc2ccccc12`: the “activity change, negative = inhibition” value is 32.2% (inactive).

Regarding `CCNC(=O)C1CCCN1S(=O)(=O)c1ccc(Br)s1` (centres undefined), the “activity change, negative = inhibition” value is 4.48% (inactive).

Consider `O=C(CSc1nc2ccccc2nc1N1CCCCC1)Nc1cccc(Br)c1`, for which the “activity change, negative = inhibition” value was 56.1% (inactive).

With `O=C1CSc2ccc(C(=O)Nc3cccc(COC(=O)c4ccc5c(c4)NC(=O)CS5)c3)cc2N1`, the “activity change, negative = inhibition” value is 30.1% (inactive).

Regarding `Cc1nn(-c2ccc(C(C)C)cc2)c(C)c1[C@@H]1C=C[C@@H](NC(=O)Nc2ccccc2)C1`, the “activity change, negative = inhibition” value was 35% [at 176 µM] (inactive).

With `CC(C)(C)c1ccc(C(=O)NCC(c2ccco2)S(=O)(=O)c2ccc(F)cc2)cc1` (centres undefined), the “activity change, negative = inhibition” value was -22.1% (inactive).

On to `O=S(=O)(NC1CC1)c1ccc2c3c(cccc13)CC2`, for which the “activity change, negative = inhibition” value is 8.58% (inactive).

As to `COc1ccc2nc(N3CCCC(O)C3)c(C#N)cc2c1` (centres undefined), the Potency was 50.1 µM (active).

Turning to `Cc1cc(C)c(-c2csc(NC(=O)Cn3ncc4ccccc4c3=O)n2)c(C)c1`, the “activity change, negative = inhibition” value is -28.9% (inactive).

As for `c1ccc(CN2CCc3c(sc4c3c(N3CCOCC3)nc3nnnn34)C2)cc1`, the “activity change, negative = inhibition” value is -7.17% (inactive).

`CCCCOCCCNC(=O)c1cccc(C#N)c1`: the “activity change, negative = inhibition” value was 8.27% (inactive).
